# Measured values: PubChem BioAssay (NCI)
# The panel holds about 79,000 compounds, 15% with a hit somewhere; the sample as a whole holds those more often. Unmarked numbers belong to inactive results. Activity calls are given as the source filed them. Rule as the data show it: active = growth inhibition above about 70%; inactive = the rest.
# Assay: NCI Yeast Anticancer Drug Screen. Data for the sgs1 mgt1 strain (AID 161);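 also: 0% = growth of cultures given vehicle only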
# Conditions: S. cerevisiae sgs1 mgt1 strain, at 50.0 µM, active compounds read high
# Description: Growth inhibition of yeast strains with defined genetic alterations is measured as a screen for potential anti-cancer activity. Selected strains with alterations in DNA damage repair or cell cycle control were exposed to compounds and growth inhibition was measured relative to vehicle treated controls. The strain used in this assay is sgs1 mgt1
row,SMILES,growth inhibition
1,O=C(O)C1C(c2ccccc2)CC(=O)N1c1ccc(Cl)cc1 (stereo not given),5.75%
2,CCCNC(=O)Nc1ccccc1OCC,-8.6%
3,N=C1N=Nc2nc(C(C(=O)c3cccc4ccccc34)c3nc4n(c3O)C(=N)N=N4)c(O)n21 (stereo not given),14.2%
4,NC(=S)NNC(=O)C(Cc1ccccc1)NC(=O)OCc1ccccc1 (stereo not given),22.9%
5,O=C1CC(c2ccccc2)NCN1 (stereo not given),7.1%
6,COc1nc2cc(C)c(C)cc2n1C1OC(CO)C(O)C1O (stereo not given),6.95%
7,CN(C)[C@@H]1C(=O)C(C(=O)NCNc2cccc(C(=O)O)c2C(=O)O)=C(O)[C@@]2(O)C(=O)C3=C(O)c4c(O)cccc4[C@@](C)(O)[C@H]3C[C@@H]12,21.8%
8,Cc1ccc2c(c1)C(c1ccccc1)(c1ccccc1)OC2=O,6.75%
9,COc1cc2ccc3c4cc5c(cc4cnc3c2cc1OC)OCO5,-15.7%
10,FC(F)(F)c1ccc(C2ON=C(c3ccccc3)N2C23CC4CC(CC(C4)C2)C3)cc1 (stereo not given),25.1%
11,CN(C=O)/C=C/c1cc(O)ccc1O,-1.6%
12,COC(=O)C(=O)C(C(=O)C(N)=O)c1nc2ccc(C(=O)c3ccccc3)cc2[nH]c1=O (stereo not given),-17.2%
13,Cc1cc(C)c(/C=C/c2c(C)cc(C)cc2C)c(C)c1,4.2%
14,Cn1c(=O)ccc2c(=O)c3c(ccc4ccccc43)oc21,-28.1%
15,CC1OS(=O)(=O)CS(=O)(=O)OC1C (stereo not given),-12.8%
16,O=C(NCc1ccccc1)C(O)c1ccccc1 (stereo not given),-1.25%
17,CC(C)(C)C(=O)N/N=C\c1ccc([N+](=O)[O-])s1,20.4%
18,CC(C)(C)OC(=O)CNC(=O)C(CSC(c1ccccc1)c1ccccc1)NC(=O)CNC(=O)C(CCCCNC(=O)OCc1ccccc1)NC(=O)CNC(=O)C(CSC(c1ccccc1)(c1ccccc1)c1ccccc1)NC(=O)OCc1ccccc1 (stereo not given),8.5%
19,CCOc1cc2c(cnc3c4cc(OC)c(OC)cc4ccc23)cc1OC,-13.5%
20,C[C@H]1S[C@@H](c2ccc(Cl)cc2Cl)N(NC(=O)c2ccncc2)C1=O,40%

row,SMILES,growth inhibition
1,O=C1NC(c2cccc3c2OCO3)N=C2Oc3ccccc3C=C12 (stereo not given),9.45%
2,[N-]=[N+]=NC1(Cc2ccccc2)C(=O)c2cccc3c2N(CCC3)C1=O (stereo not given),-0.65%
3,CN(N=O)c1c([N+](=O)[O-])cc2c(c1[N+](=O)[O-])Cc1ccccc1-2,-8.8%
4,CN(C)CC(/C(Cc1ccccc1)=N\NC(=S)NN)c1ccccc1 (stereo not given),38.2%
5,O=[N+]([O-])c1ccc(Cl)c(F)c1Cl,-0.2%
6,O=[N+]([O-])c1ccc(-n2cnc3c(Cl)ncnc32)cc1,14.6%
7,Clc1ccc(C2SC=Cc3ccccc32)cc1 (stereo not given),47.6%
8,CN(C)C(SCc1c(Cl)c(Cl)c(Cl)c(Cl)c1Cl)=[N+](C)C,15.4%
9,O=c1c(SCc2ccccc2Cl)c(SCc2ccccc2Cl)cnn1-c1ccccc1,12.6%
10,CN(C)c1ccc(N=Nc2ccc(C(C)(C)C)cc2)cc1,5.55%
11,CCOC(=O)C(=O)C1C(=O)Nc2ccccc21 (stereo not given),-6.35%
12,O=c1[nH]c(=O)c2[nH]cnc2[nH]1,5.9%
13,CCCCCCCCCCCC(=O)N/N=C(\c1ccccc1)c1ccc(Cl)cc1,93.5% (active)
14,CC(C(=O)O)c1ncnn1-c1ccccc1 (stereo not given),6.45%
15,COC(=O)c1c(C)c(C)cc(C)c1C,-4.1%
16,CCOC(CN1CCCCC1)OCC,17.1%
17,CCOC(=O)Nc1cc2c(c(N)n1)N=C(c1ccc(Cl)cc1Cl)CN2,25.6%
18,Cc1ccc(C(=O)NC(C)C)cc1N=NN(C)C,-46.9%
19,O/N=C/c1ccccn1,-5.6%
20,Cc1cccc(NC(=S)Nc2ccc(-c3ccc(NC(=S)Nc4cccc(C)c4)cc3)cc2)c1,29.9%
